Values joined by “and” are separate entries in the source; they are usually repeats but may differ in a detail not shown here. Equal entries are not always repeated. About 5,000 (1.2%) of roughly 410,000 compounds were called active. About 13% were inconclusive and are not listed. The entries come from a sample that favours actives as a whole. Unmarked numbers belong to inactive results. Calls follow the shape of the dose curve; as a rule, active = well fitted inhibition curve with a large enough effect; inconclusive = small, poorly fitted or top-dose-only effect; inactive = no such curve, though single readings can be large or run the other way.
Test: qHTS for Inhibitors of TGF-b; also: nearly all actives have a fitted effect of over 65% in size
Details: HepG2 CAGA-GFP TGF-b/SMAD3 reporter, GFP fluorescence, 18 h, TGF-beta stimulated, 500 pg/mL final; series mostly up to 46.1 µM; activity, negative = inhibition: at the top concentration
How it was run: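 HEPG2 CAGA-GFP, 1000 cells/well; 2 h settle, 37 C; cpd via pin tool; TGF-b 500 pg/mL final; 18 h, 37 C; GFP imaging ex488/em500-530; %Activity normalised to -TGF-b and +DMSO controls; CRC fit, curve class.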
% is scaled to controls: 0 for no effect and ±100 for the full control effect; potency is read from the fitted curve at half-maximal effect.

Structure (SMILES) | Potency | activity, negative = inhibition [%]
CCc1ccc(OCCCn2c(CCCNC(=O)C3CCCCC3)nc3ccccc32)cc1 | – | 1.56
CCc1ccc(NC(=O)N2CCN(C(=O)c3nsc4ccccc34)CC2)cc1 | – | 0
COc1c(O)ccc2c1CN1CCc3cc4c(cc3C1C2)OCO4 (stereo unspecified) | 14.1 µM (active) | –
Cc1ccc(S(=O)(=O)N(CC(=O)Nc2ccc(Cl)cc2Cl)c2ccccc2C)cc1 | – | -23.3
COc1ccc(CNc2nc(-c3ccccc3)nn2C(=O)c2ccccc2OC)cc1 | – | 6.76
COc1ccc(-c2cnc(SCCNC(=O)c3ccc4c(c3)OCO4)[nH]2)cc1 | – | -2.86
CCCCCCCNc1ccc(/C=C/c2ccnc3ccccc23)cc1 | – | -2.79
CC(=O)c1ccc(NC(c2ccc(F)cc2)c2nnc(-c3ccccc3)o2)cc1 (stereo unspecified) | – | 0.279
Cc1nn(-c2ccc(N3CCCCC3)nn2)c(C)c1CCC(=O)NCc1ccc(F)cc1 | inactive | –
CSc1ccc(CCNC(=O)c2cc(C)nc3c2c(C)nn3-c2cccc(F)c2)cc1 | – | -13.8
Cc1cc(-c2ccc(C)c(S(=O)(=O)N3c4ccccc4CC3C)c2)on1 (stereo unspecified) | – | 0
Clc1cccc(Cc2c(-c3cccc(Cl)c3)nc3ccc(Cl)cn23)c1 | 10 µM (active) | –
COc1cc(C2c3c(oc4ccccc4c3=O)C(=O)N2c2nc(C)c(C)s2)ccc1O (stereo unspecified) | – | -4.72
COCCNC(=O)c1ccc2c(c1)N=C(C)c1cc(C)ccc1S2 | 2 µM (active) | –
COc1cc(OC)c(NC(=O)c2cnc(N3CCCC3)nc2C)cc1Cl | – | -12.2
Cc1cccc(C)c1NC(=O)C(Cl)C(=O)c1ccccc1 (stereo unspecified) | 11.2 µM (active) | –
Cc1cccc(C)c1NC(=O)CN1CCN(c2ccc(F)cc2)CC1 | – | -22.8
Cc1cc2c(cc1C)N1C(=O)c3cc4ccccc4cc3NC(=O)C1C(=O)N2 (stereo unspecified) | 12.6 µM (active) | –
CCOC(=O)C1CCN(c2nc3c(S(=O)(=O)c4ccc(CC)cc4)nnn3c3ccc(Cl)cc23)CC1 | – | 0.965
Cc1cc(C)cc(OC(C)C(=O)Nc2nc3c(s2)CCCC3)c1 (stereo unspecified) | – | -11
Cc1ccc(Cl)cc1NC(=O)NC1COc2ccccc2C1 (stereo unspecified) | – | 64.3
Cc1ccc(C(=O)N/C(=C\c2cccs2)C(=O)NCCc2ccccn2)cc1C | – | -4.67
COc1ccc(S(=O)(=O)NCCOc2ccccc2)cc1F | – | 16.2
COc1ccccc1NC(=S)NC(=O)C(C)C | – | -9.88
CC1CC(C)CN(C(=O)C2CC(=O)N(c3ccc(F)cc3)C2)C1 (stereo unspecified) | – | 7.86
CN(C)C(=O)c1nc2ccc(Cl)cn2c1CNCc1cccc(OC(F)(F)F)c1 | – | -9.89

Structure (SMILES) | Potency | activity, negative = inhibition [%]
Cc1ccccc1-c1n[nH]c(=S)n1/N=C/c1ccc(-c2ccccc2Br)o1 | – | 1.01
CCOC(=O)c1c(C)oc2cc(Sc3ccccc3)c(O)c(O)c12 | 10 µM (active) | –
CCN(CC)C(=O)C1=C(C)N(Cc2ccc(C(C)(C)C)cc2)C(=O)C(CC(=O)NCc2cccc3ccccc23)C1 (stereo unspecified) | 17.8 µM (active) | –
CCOc1ccc(N(Cc2ccccc2)C(=O)c2nc(S(C)(=O)=O)ncc2Cl)cc1 | 3.98 µM (active) | –
COc1ccccc1NC(=O)c1cc(S(=O)(=O)NCCc2ccccc2)ccc1F | – | 0
O=C(C1CCCN(S(=O)(=O)c2cccc3nonc23)C1)N1CCN(c2ccccc2F)CC1 (stereo unspecified) | – | -8.65
Cc1cccc(N2CCN(C(=O)c3oc(=O)c4ccccc4c3-c3ccccc3)CC2)c1C | – | 0
Cc1ccc(CSc2nc3cccnc3n2Cc2ccc(C(=O)NC3CC3)cc2)cc1 | – | -1.14
COc1cc(NC(=O)c2cc(C3CC3)nc3c2c(C)nn3-c2ccccc2)cc(OC)c1 | – | 6.51
CC(=O)N1c2ccccc2CC1C(=O)N1CCN(c2ccc(F)cc2)CC1 (stereo unspecified) | – | 0.952
CN(CC(=O)Nc1cccc(C(F)(F)F)c1)S(=O)(=O)c1cccs1 | – | -21.3
Cc1cccc(C(=O)Nc2nnc(S(=O)(=O)N3CCCCCC3)s2)c1 | – | -24.8
CCOCCn1ccc2c(OCC(=O)NCc3ccc(C)cc3)cccc2c1=O | – | -0.375
O=C(N/N=C\c1cccnc1)c1cc(-c2ccccc2)nc2c(Cl)cccc12 | – | 0
Cc1ccccc1C(=O)Nc1cc(C)c(O)c(-c2nc3ccccc3o2)c1 | inactive | –
O=[N+]([O-])c1ccccc1S(=O)(=O)Nc1cccc2cccnc12 | 1.26 µM (active) and 6.31 µM (active) | –
Cc1nc2ccccn2c(=O)c1NC(=O)c1c(F)cccc1F | – | -43.5
Cc1onc(-c2c(F)cccc2Cl)c1C(=O)Nc1cccc(S(=O)(=O)N2CCCCC2)c1 | – | 5.34
COc1ccc(/C=C/C(=O)Nc2ccc(C)cc2)cc1S(=O)(=O)N1CCOCC1 | – | -22.4
CCN(C(=O)Cn1cnc2sc(C)c(S(=O)(=O)N3CCN(c4ncccn4)CC3)c2c1=O)c1ccccc1F | – | -10.9
Cc1nc2c(OCC(=O)C(C)(C)C)cccn2c1N(C)Cc1cccs1 | – | -8.85
O=C(Nc1ccc([N+](=O)[O-])cc1)c1cnn2c1NC(=C1CC1)C=C2C(F)F | – | 5.24
O=C(NC1(C(F)(F)F)N=C(c2ccccc2)N(C2CCCCC2)C1=O)c1ccccc1F (stereo unspecified) | – | 0.835
COc1ccc(-n2c(SC)nc3sc4c(c3c2=O)CCN(C(C)=O)C4)cc1 | – | -23.2
CC1CCc2c(nc3ncnn3c2Nc2ccc(OC(F)(F)F)cc2)C1 (stereo unspecified) | 15.8 µM (active) | –
